Experimental data reported in PubChem BioAssay (EPA / NIEHS).
Results filed as inconclusive are left out. Some structures have more than one record in an assay (separate samples or runs), and their calls can disagree. Activity calls are given as the source filed them. The calls were made as follows, unless noted: active = hit-call score of the fitted dose curve at least 0.9, where 1 is the maximum; inconclusive = response in the unintended direction; inactive = score below 0.9.

How the values were obtained:
[1] = biological target: Oxysterols receptor LXR-alpha (Homo sapiens) (UniProt Q13133); experiment: ATG_LXRa_TRANS: Attagene TRANS-FACTORIAL HepG2 Assay for human Liver X Receptor alpha (LXRa) (AID 2282980); conditions: HepG2 Attagene TRANS reporter, LXRa transactivation
Sequence of Oxysterols receptor LXR-alpha (Homo sapiens) (Q13133 whole entry, looked up): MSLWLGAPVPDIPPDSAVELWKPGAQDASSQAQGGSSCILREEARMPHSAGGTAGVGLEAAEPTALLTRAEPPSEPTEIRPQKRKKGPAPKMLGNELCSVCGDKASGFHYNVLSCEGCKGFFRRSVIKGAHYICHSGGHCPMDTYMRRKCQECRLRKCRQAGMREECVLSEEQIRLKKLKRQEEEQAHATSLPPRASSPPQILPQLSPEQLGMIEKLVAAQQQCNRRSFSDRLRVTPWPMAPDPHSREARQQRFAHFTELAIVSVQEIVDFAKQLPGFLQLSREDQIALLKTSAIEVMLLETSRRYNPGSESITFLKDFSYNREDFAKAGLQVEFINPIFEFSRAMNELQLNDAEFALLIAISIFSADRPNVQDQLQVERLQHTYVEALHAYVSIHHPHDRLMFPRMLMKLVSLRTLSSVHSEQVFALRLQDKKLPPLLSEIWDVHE
In short: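 Transient HepG2 transfectants, 24 h dosing, RT-PCR/CE mRNA reporter quantitation; gain-of-signal vs DMSO.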

[2] = biological target: Oxysterols receptor LXR-beta (Homo sapiens) (UniProt P55055); experiment: ATG_LXRb_TRANS: Attagene TRANS-FACTORIAL HepG2 Assay for human Liver X Receptor beta (LXRb) (AID 2282981); conditions: HepG2 Attagene TRANS GAL4-LXRb reporter, mRNA
Sequence of Oxysterols receptor LXR-beta (Homo sapiens) (P55055 whole entry, looked up, the tested form may be a part): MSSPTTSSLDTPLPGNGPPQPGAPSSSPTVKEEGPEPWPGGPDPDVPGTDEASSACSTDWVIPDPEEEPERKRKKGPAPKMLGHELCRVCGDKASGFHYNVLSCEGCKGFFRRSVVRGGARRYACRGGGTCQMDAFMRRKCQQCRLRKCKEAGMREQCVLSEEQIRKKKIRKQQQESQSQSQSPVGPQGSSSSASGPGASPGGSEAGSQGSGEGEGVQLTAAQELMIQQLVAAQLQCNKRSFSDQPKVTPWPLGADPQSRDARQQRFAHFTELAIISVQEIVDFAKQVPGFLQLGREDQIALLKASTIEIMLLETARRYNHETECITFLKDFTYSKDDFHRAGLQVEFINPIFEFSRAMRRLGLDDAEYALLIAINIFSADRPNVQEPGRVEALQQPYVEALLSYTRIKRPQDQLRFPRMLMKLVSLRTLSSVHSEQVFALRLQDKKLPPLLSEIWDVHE
In short: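 Cells: HepG2, transiently transfected with GAL4-UAS reporter units plus LXRb-Gal4 fusion. Treatment: 24 h. Detection: reporter mRNA by RT-PCR, 6-FAM labelling, HpaI digestion, capillary electrophoresis.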

[3] = biological target: Hepatocyte nuclear factor 4-alpha (Homo sapiens) (UniProt P41235); experiment: ATG_HNF4a_TRANS: Attagene TRANS-FACTORIAL HepG2 Assay for human Hepatocyte Nuclear Factor 4 alpha (HNF4a) (AID 2282982); conditions: HepG2 HNF4a transactivation reporter, mRNA readout
Sequence of Hepatocyte nuclear factor 4-alpha (Homo sapiens) (P41235 whole entry, looked up): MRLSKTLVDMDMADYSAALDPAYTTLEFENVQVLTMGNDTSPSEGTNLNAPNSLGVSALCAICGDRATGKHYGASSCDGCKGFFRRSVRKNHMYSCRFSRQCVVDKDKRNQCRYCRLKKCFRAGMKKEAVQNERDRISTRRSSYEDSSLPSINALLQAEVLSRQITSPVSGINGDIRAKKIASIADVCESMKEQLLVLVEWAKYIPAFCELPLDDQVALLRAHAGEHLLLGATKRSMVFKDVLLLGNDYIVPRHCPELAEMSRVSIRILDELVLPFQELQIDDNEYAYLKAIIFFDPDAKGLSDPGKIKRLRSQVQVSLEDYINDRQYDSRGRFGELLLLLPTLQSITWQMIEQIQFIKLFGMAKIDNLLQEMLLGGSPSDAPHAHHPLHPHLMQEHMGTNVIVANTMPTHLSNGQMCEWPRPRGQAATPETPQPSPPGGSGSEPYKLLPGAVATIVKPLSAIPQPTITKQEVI
In short: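 Transfected HepG2 reporter cells are dosed for 24 h; reporter RNA is reverse-transcribed, amplified, fluorescently labelled and HpaI-digested before CE sizing. Positive-direction fit against DMSO.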

[4] = biological target: Nuclear receptor subfamily 4 group A member 2 (Homo sapiens) (UniProt P43354); experiment: ATG_NURR1_TRANS: Attagene TRANS-FACTORIAL HepG2 Assay for human Nuclear Receptor Related Protein 1 (NURR1) (AID 2282985); conditions: HepG2 Attagene TRANS reporter, mRNA readout
Sequence of Nuclear receptor subfamily 4 group A member 2 (Homo sapiens) (P43354 whole entry, looked up): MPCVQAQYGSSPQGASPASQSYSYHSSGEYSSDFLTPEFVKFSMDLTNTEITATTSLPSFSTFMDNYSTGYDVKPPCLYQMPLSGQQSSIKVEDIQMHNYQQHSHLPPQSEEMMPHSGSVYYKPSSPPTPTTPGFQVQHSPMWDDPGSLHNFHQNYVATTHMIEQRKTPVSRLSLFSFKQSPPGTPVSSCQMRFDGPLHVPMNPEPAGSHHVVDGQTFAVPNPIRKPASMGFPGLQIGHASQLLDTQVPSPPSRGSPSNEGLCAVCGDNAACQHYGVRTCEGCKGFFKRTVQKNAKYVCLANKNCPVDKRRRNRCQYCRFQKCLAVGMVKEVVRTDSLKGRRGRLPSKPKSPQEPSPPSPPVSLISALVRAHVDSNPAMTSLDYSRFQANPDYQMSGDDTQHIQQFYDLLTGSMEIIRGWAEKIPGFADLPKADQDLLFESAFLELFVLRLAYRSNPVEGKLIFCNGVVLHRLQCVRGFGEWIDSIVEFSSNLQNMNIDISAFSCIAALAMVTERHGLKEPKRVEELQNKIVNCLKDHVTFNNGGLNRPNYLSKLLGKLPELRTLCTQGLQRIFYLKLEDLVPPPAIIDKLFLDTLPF
In short: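 Cells: HepG2, transiently transfected. Exposure: 24 h. Detection: fluorescence of labelled RT-PCR products separated by capillary electrophoresis; upward fit versus DMSO.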

[5] = biological target: Transcriptional activator Myb (Homo sapiens) (UniProt P10242); experiment: ATG_Myb_CIS: Attagene CIS-FACTORIAL HepG2 Assay for human Myeloblastosis (Myb) Proto-Oncogene Transcription Factor (AID 2282986; active = hit-call score of the fitted dose curve at least 0.9, where 1 is the maximum; inactive = score below 0.9); conditions: HepG2 Attagene CIS-FACTORIAL Myb reporter transcription; actives raise or lower the signal
Sequence of Transcriptional activator Myb (Homo sapiens) (P10242 whole entry, looked up): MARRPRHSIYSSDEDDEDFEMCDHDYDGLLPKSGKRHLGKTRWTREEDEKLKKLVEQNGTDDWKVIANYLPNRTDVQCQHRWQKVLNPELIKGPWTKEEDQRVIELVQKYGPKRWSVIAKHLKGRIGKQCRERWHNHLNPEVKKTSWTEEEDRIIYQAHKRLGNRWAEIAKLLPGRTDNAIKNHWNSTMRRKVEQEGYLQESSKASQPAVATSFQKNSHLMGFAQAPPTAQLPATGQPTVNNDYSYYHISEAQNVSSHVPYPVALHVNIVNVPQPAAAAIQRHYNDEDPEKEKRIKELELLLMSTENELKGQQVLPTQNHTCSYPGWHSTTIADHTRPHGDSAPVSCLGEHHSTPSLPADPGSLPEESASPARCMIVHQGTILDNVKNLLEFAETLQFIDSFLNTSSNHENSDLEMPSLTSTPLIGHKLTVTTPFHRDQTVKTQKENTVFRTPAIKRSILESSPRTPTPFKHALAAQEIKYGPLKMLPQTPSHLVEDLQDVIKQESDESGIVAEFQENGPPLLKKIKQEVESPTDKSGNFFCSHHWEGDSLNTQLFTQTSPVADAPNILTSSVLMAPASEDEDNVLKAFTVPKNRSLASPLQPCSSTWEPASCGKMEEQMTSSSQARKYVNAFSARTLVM
In short: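 Fluorescence signals from capillary electrophoresis of RT-PCR-amplified reporter cDNA give the read-out. Cells: HepG2 transfected with multiple cis-regulated reporter units. Exposure lasts 24 hours; DMSO defines baseline for gain or loss of signal.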

[6] = biological target: Nuclear respiratory factor 1 (Homo sapiens) (UniProt Q16656); experiment: ATG_NRF1_CIS: Attagene CIS-FACTORIAL HepG2 Assay for human Nuclear Respiratory Factor 1 (NRF1) Orphan Gene (AID 2282987; active = hit-call score of the fitted dose curve at least 0.9, where 1 is the maximum; inactive = score below 0.9); conditions: HepG2 NRF1 cis-element reporter, Attagene multiplex; actives raise or lower the signal
Sequence of Nuclear respiratory factor 1 (Homo sapiens) (Q16656 whole entry, looked up): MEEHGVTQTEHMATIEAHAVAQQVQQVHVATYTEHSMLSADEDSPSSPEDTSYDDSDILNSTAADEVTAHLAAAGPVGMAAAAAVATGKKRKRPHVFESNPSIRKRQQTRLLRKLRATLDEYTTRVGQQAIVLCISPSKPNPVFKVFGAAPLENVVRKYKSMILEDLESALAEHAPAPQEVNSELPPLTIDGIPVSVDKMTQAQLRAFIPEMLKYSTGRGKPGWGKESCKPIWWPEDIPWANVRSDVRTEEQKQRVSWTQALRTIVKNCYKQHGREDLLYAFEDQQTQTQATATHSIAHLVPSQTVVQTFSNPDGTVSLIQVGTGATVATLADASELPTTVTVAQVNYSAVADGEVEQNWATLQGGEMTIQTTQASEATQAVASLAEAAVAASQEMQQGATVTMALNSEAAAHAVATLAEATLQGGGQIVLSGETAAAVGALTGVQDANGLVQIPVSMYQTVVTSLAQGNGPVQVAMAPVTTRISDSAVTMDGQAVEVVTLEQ
In short: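 Transcriptional reporter readout, one component of a 52-endpoint multiplexed HepG2 panel. Exposure 24 h; mRNA detected via RT-PCR and fluorescent capillary electrophoresis; fitting in both directions against DMSO.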

[7] = ATG_M_32_TRANS: Attagene TRANS-FACTORIAL HepG2 Assay for M32 Transcription Factor (Internal Marker) (AID 2282984); conditions: HepG2 Attagene TRANS M32 internal marker reporter;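 also: transcript level of a background control reporter unit measured by RT-PCR and capillary electrophoresis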
In short: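 Using transiently transfected HepG2 cells exposed to test chemicals for 24 h, reporter transcripts are converted to labelled cDNA fragments and quantified by capillary electrophoresis. DMSO defines the activity baseline.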

[8] = ATG_M_06_TRANS: Attagene TRANS-FACTORIAL HepG2 Assay for M06 Transcription Factor (Internal Marker) (AID 2282983); conditions: HepG2 Attagene TRANS M06 internal marker reporter;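 also: reporter transcript level by RT-PCR then capillary electrophoresis fluorescence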
In short: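 Measured by capillary electrophoresis of fluorescently labelled RT-PCR products, this endpoint reflects reporter mRNA in HepG2 cells harbouring exogenous NR-GAL4 reporter constructs after 24 h exposure, with DMSO as baseline.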

[9] = biological target: Bile acid receptor (Homo sapiens) (UniProt Q96RI1); experiment: ATG_FXR_TRANS: Attagene TRANS-FACTORIAL HepG2 Assay for Farnesoid X Receptor (FXR) (AID 2282979); conditions: HepG2 Attagene TRANS FXR-GAL4 reporter transcription;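 also: hits raise reporter mRNA above DMSO so AC50 marks FXR activation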
Sequence of Bile acid receptor (Homo sapiens) (Q96RI1 whole entry, looked up, the tested form may be a part): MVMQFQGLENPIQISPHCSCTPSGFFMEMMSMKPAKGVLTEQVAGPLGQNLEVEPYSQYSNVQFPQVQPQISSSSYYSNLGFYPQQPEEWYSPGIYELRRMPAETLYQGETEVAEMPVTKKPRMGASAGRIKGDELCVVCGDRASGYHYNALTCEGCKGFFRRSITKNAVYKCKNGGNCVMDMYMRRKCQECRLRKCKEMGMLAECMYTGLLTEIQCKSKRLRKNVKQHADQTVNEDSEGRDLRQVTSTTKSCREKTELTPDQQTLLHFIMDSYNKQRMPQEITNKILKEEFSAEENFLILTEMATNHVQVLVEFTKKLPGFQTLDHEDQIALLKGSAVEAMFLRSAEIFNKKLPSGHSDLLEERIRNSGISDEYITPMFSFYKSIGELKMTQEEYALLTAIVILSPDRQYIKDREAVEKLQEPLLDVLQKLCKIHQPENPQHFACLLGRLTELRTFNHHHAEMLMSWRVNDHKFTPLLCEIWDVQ
In short: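 Chimeric FXR-GAL4 activity in transiently transfected human HepG2 liver cells is scored as induction of reporter mRNA after 24 h of dosing. Detection uses RT-PCR with fluorescent labelling and capillary electrophoresis, with DMSO serving as baseline.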

[10] = ATG_M_61_TRANS: Attagene TRANS-FACTORIAL HepG2 Assay for M61 Transcription Factor (Internal Marker) (AID 2282988; active = hit-call score of the fitted dose curve at least 0.9, where 1 is the maximum; inactive = score below 0.9); conditions: HepG2 Attagene TRANS M61 internal marker reporter
Protocol: ATG_TRANS is a cell-based, multiplexed-readout assay that uses HepG2, a human liver cell line, with measurements taken at 24 hours after chemical dosing in a 24-well plate.ATG_M_61_TRANS is one of 30 assay component(s) measured or calculated from the ATG_TRANS assay. It is designed to make measurements of mRNA induction, a form of inducible reporter, as detected with fluorescence intensity signals by Reverse transcription polymerase chain reaction (RT-PCR) and Capillary electrophoresis technology.Data from the assay component ATG_M_61_TRANS was analyzed into 1 assay endpoint. This assay endpoint, ATG_M_61_TRANS, was analyzed in the positive analysis fitting direction relative to DMSO as the negative control and baseline of activity. […] Furthermore, this assay endpoint can be referred to as a secondary readout, because this assay has produced multiple assay endpoints where this one serves a background control function. […]
Human liver HepG2 cells are transiently transfected with multiple reporter transcription units (MRTUs) in 6-well plates using FuGene 6 reagent (Roche; 3 ml FuGene/1 mg DNA). […] A major difference between the CIS and TRANS system is that in CIS activities of endogenous TFs are measured, whereas the TRANS assay evaluates changes in activities of exogenous, chimeric NR-Gal4 proteins. […]

Measured: AC50

CC1=CC(=O)c2ccccc2C1=O
inactive: [1] | [2] | [3] | [4] | [5] | [6]

Oc1cc2ccccc2cc1O
inactive: [1] | [3] | [4] | [5] | [6]

CC(C)(c1ccc(Oc2ccc(N)cc2)cc1)c1ccc(Oc2ccc(N)cc2)cc1
active: [1] 3.21 µM | [4] 7.23 µM
inactive: [2] | [3] | [7] | [5] | [6]

O=c1cc(-c2ccccc2)oc2ccc3ccccc3c12
inactive: [1] | [2] | [3] | [7] | [4] | [6]

C[C@]12CC[C@@H]3c4ccc(O)cc4CC[C@H]3[C@@H]1CC[C@@H]2OC(=O)CCC1CCCC1
inactive: [1] | [2] | [8] | [5] | [6]

COCC1CCC(CO)CC1 (stereo not given)
inactive: [1] | [2] | [8] | [5] | [6]

CCCCCCCCCCCC(=O)O
inactive: [1] | [2] | [8] | [4] | [5] | [6]

CC(C)C=O
inactive: [1] | [2] | [3] | [7] | [4] | [6]

CCOC(=O)c1nc(C(Cl)(Cl)Cl)n(-c2ccc(Cl)cc2Cl)n1
inactive: [9] | [5] | [6] | [10]
active: [4] 66 µM

Oc1cccc2c(O)cccc12
inactive: [1] | [2] | [8] | [4] | [5] | [6]

CCC(C)c1nccnc1OC (stereo not given)
inactive: [1] | [2] | [8] | [5] | [6]

C[C@]12CC[C@@H]3c4ccc(O)cc4CC[C@H]3[C@@H]1C[C@@H](O)[C@@H]2O
not listed: [2] | [9] | [10]
inactive: all other assays above

COc1cccc(O)c1
inactive: [1] | [8] | [7] | [4] | [5] | [6]

FC(F)=C(F)C(F)(F)C(F)(F)C(F)(F)C(F)F
inactive: [9] | [5] | [6]

Cc1cc(C(=C2C=CC(=Nc3ccc(S(=O)(=O)O)cc3)C=C2)c2ccc(Nc3ccc(S(=O)(=O)O)cc3)cc2)cc(S(=O)(=O)O)c1N
not listed: [4] | [9] | [10]
inactive: all other assays above

CN(C)CCOC(c1ccccc1)c1ccccc1
inactive: [1] | [2] | [8] | [5]

C=C(c1ccc(C(=O)O)cc1)c1cc2c(cc1C)C(C)(C)CCC2(C)C
inactive: [1] | [2] | [8] | [5] | [6]
active: [5] 31 µM

FC(F)(F)C1(F)C(F)(F)C(F)(F)C(F)(F)C1(F)F
inactive: [9] | [7] | [5] | [6]

CC(C)(C)c1ccc(CCC=O)cc1
inactive: [9] | [7] | [4] | [5] | [6]

CN(CCO)S(=O)(=O)C(F)(F)C(F)(F)C(F)(F)C(F)(F)C(F)(F)C(F)(F)C(F)(F)C(F)(F)F
inactive: [1] | [3] | [8] | [4] | [6]

Cc1ccc(S(=O)(=O)O)cc1
not listed: [2] | [9] | [10]
inactive: all other assays above

CCOCCOCC
not listed: [9] | [10]
inactive: all other assays above

CCc1ccccc1O
inactive: [9] | [7] | [5] | [6]

O=C(O)C(=O)O
not listed: [4] | [9] | [10]
inactive: all other assays above

Cc1ccc(N=Nc2c(O)ccc3ccccc23)c(C)c1
not listed: [9] | [10]
inactive: all other assays above

CCCC=O
not listed: [7] | [9] | [10]
inactive: all other assays above

Clc1ccc(Nc2nnc(Cc3ccncc3)c3ccccc23)cc1
inactive: [9] | [5] | [6]
active: [4] 42 µM
